PINK1 expr mod – changes PINK1 expression; PINK1 immunofluorescence, high-content cytometry, 24 h; Potency, µM (doses to about 76.6 µM), inactives show at the highest dose activation (PINK1 increase), actives largely listed as activators; 410,000 compounds, 0.2% hits; AID 624263; active means well fitted activation curve with a large enough effect; inconclusive means small, poorly fitted or top-dose-only effect; cell line not stated here; further: % of control where 0% means no effect; nearly all actives have a fitted effect of over 65% in size
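Readout is PINK1 immunofluorescence, quantified alongside mitochondrial, cell and nuclear markers by laser-scanning microplate cytometry. Cells from a stable line were exposed to compound titrations (5 concentrations) for 24 hours, with CCCP controls.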
ClpP mod – qHTS Assay for Activators of ClpP. AID 651965, 2013. Potency, µM (top dose mostly 57.5 µM), for the others: at the top dose activity change, negative = active. ATP-dependent Clp protease proteolytic subunit (Bacillus subtilis (strain 168)), P80244. purified B. subtilis ClpP, FRET peptide cleavage, 20 min. 340,000 compounds, 1.9% hits; active means well fitted falling curve with a large enough effect; inconclusive means small, poorly fitted or top-dose-only effect; inactive means no such curve, though single readings can be large or run the other way; further: the source files actives as falling curves though it sought activators and does not explain the sign; nearly all actives have a fitted effect of over 65% in size
Target sequence (P80244 whole entry, looked up): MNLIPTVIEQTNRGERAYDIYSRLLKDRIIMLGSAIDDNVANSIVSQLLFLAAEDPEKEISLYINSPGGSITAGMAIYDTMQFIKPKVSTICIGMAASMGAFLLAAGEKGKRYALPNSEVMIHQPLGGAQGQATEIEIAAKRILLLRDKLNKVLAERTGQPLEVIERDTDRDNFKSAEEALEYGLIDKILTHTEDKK
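FRET quenching reversal measured ClpP activation: 10 microg/mL B. subtilis ClpP at pH 8 with the FRET-FV decapeptide, read at 430 nm after 320 nm excitation. The 20-min minus 0-min signal was scaled between DMSO/no-enzyme wells and ADEP (5.8 microM final).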
Gal4-VP16 FLuc – inhibits Gal4-VP16 luciferase reporter, ROR gamma counter-screen; Potency, µM (series often up to 53.6 µM), without a hit: at the highest dose activity, negative = inhibition, hits mostly inhibitors; Drosophila S2 Gal4-VP16 UAS-luciferase, luminescence, 20 h; 310,000 compounds, 3.5% hits;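 further: Gal4-VP16 expression switched on by copper sulfate through the metallothionein promoter; on the % scale 0 is the no-effect control and ±100 the full control effect; nearly all actives have a fitted effect of over 50% in size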
RORgamma inh – blocks mouse ROR gamma transcriptional activity; P51450; Drosophila S2 Gal4-RORgamma UAS-luciferase reporter, 20 h; Potency, µM (titrated, usually from 53.6 µM), for the others: at the top dose activity change, negative = inhibition, hits mostly inhibitors; 310,000 compounds, 5.4% hits; AID 2551; further: on the % scale 0 is the no-effect control and ±100 the full control effect; nearly all actives have a fitted effect of over 60% in size
Target sequence (P51450 whole entry, looked up, the tested form may be a part): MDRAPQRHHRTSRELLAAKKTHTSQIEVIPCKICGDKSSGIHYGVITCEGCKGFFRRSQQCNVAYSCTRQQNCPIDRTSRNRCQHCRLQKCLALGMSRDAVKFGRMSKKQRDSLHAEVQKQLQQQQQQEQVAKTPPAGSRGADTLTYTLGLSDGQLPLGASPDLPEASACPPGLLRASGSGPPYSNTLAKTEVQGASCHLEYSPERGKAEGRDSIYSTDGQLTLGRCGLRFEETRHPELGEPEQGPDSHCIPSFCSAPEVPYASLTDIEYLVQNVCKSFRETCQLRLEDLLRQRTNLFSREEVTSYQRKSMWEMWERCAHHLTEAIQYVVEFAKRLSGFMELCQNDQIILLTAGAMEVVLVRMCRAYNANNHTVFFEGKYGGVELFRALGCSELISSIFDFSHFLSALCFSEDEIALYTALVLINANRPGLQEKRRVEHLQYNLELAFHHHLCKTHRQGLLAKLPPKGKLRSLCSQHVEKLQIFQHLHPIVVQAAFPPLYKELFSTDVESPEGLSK
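Stably transfected Drosophila Schneider cells are the test system, with ROR gamma fused to Gal4 and luciferase under UAS control; luminescence is read after 20 hr of 700 uM copper sulfate induction at ambient temperature.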
Sfp inh – inhibitors of Bacillus subtilis Sfp phosphopantetheinyl transferase; 310,000 compounds, 3.5% hits; Biochemical Sfp PPTase activity, qHTS; AID 1490; Q9F4F7; Potency, µM, without a hit: largest response in the series, negative = inhibition, hits mostly inhibitors;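 further: the enzyme is Sfp with the accession as filed and its product quenches rhodamine fluorescence; 0% = enzyme reaction without inhibitor and -100% = no enzyme wells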
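After 15 min at room temperature with compound, 15 nM Sfp received 5 uM rhodamine-CoA plus 12.5 uM BHQ-2-ybbR (50 mM Hepes pH 7.6, 10 mM MgCl2). Rate came from the fluorescence difference over 30 min, ex 525/em 598 nm.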
Epigenetic reg – regulators of epigenetic silencing causing reporter derepression in mouse cells. murine LDR cells, GFP reporter derepression, 30 h. 280,000 compounds, 0.2% hits. Potency, µM (doses to about 53.9 µM), for the others: at the highest dose GFP activation, actives largely listed as activators; further: % of control where 0% means no effect; nearly all actives have a fitted effect of over 60% in size
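Reporter derepression read as number of fluorescent GFP-positive objects, 20-120 um in size, counted by laser-scanning cytometer. Mouse LDR line with an epigenetically silenced CMV-GFP locus; compound incubation 30 h, 37 C.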
* hit, by the source's call; ? = inconclusive; . = no result shown; [ ] = remark or other dose. Rows were chosen to be rich in hits. Some 8.1% of all compounds tested hit in one or more screens of this group. Unless noted, the call rests on the fitted dose curve; in most records, active means well fitted curve in the direction sought with a large enough effect; inconclusive means small, poorly fitted or top-dose-only effect, or another doubt; inactive means no such curve, though single readings can be large; an effect the other way counts as inactive or inconclusive. Potency means the concentration at half of the fitted maximal effect.

SMILES | PINK1 expr mod | ClpP mod | Gal4-VP16 FLuc | RORgamma inh | Sfp inh | Epigenetic reg
CC1=C(C#N)C(=O)NC(=O)/C1=C\c1ccc(-c2ccc(C)cc2[N+](=O)[O-])o1 | 1% | . | -24% | 36% | 50µM* | 2%
O=C1CC(Sc2nnc(-c3ccccc3)o2)C(=O)N1c1ccccc1 (stereo unspecified) | -1% | 16% | 4µM* | 1.3µM* | 22µM* | 0%
Cc1ccc(C#CC[N+]2(CC#Cc3ccc(C)cc3)CCCCC2)cc1 | ? | -5% | 7.1µM* | ? | -8% | 0%
CNc1ccc(Br)cc(C(=O)/C=C/c2cccc(OC)c2)c1=O | 1% | -9% | ? | ? | 20µM* | ?
CCc1cccc2c(-c3ccccc3)nc(SCC(=O)Nc3ccccc3OC)nc12 | 2% | -3% | . | . | . | -1%
Cc1ccc2cc(/C=N/NC(=O)c3ccccc3[N+](=O)[O-])c(Cl)nc2c1 | 1% | . | -10% | -16% | 8% | 0%
CC(N)=NCCCC(N)C(=O)O (stereo unspecified) | . | . | . | . | . | -1%
CCNC(=S)N1CCN(c2cccc(C(F)(F)F)c2)CC1 | -2% | 0% | -10% | ? | 16% | -1%
Cc1ccc(/C=C2/NC(=O)N(Cc3ccc(Br)cc3)C2=O)o1 | 6% | 0% | ? | ? | 3.2µM* | ?
CCC1CN(C(=O)N2CCC(C(=O)NCCc3ccc(C)cc3)CC2)c2ccccc2O1 (stereo unspecified) | -1% | 1% | . | . | . | 1%
Cc1ccc(NC(=O)C(=O)NCCc2c[nH]c3ccccc23)c(C)c1 | 19% | . | -3% | -3% | 3% | 2%
CCCN(C/C=C/I)C1CCc2cccc(O)c2C1 (stereo unspecified) | . | . | . | . | -13% | 0%
COc1ccc(Br)cc1C1C(C(=O)Nc2ccc(C)cc2C)=C(C)Nc2ncnn21 (stereo unspecified) | 0% | -4% | . | . | . | -1%
NC(=O)c1ccc(-n2c(CCC(=O)O)ccc2-c2cccs2)cc1 | -1% | . | 7% | 23% | -15% | 3%
O=C(NC(Nc1ncc(S(=O)(=O)c2ccc([N+](=O)[O-])cc2)s1)(C(F)(F)F)C(F)(F)F)c1ccc(Cl)cc1 | ? | 0% | 11µM* | ? | 19% | 2%
Cc1ccccc1-c1n[nH]c(=S)n1/N=C/C=C/c1ccco1 | 0% | 0% | -18% | 2.5µM* | -21% | 0%
COc1ccc(NC(=O)c2cc(-c3ccco3)nc3ccccc23)cc1S(=O)(=O)N1CCOCC1 | 4% | -23% | -19% | 24% | 5µM* | 0%
O=C(Cc1ccc(-c2ccccc2)cc1)NNC(=S)NCc1ccco1 | 0% | . | ? | 5.6µM* | 24% | 0%
O=C(NCCc1c[nH]c2ccccc12)C1CCC(Cn2c(=S)[nH]c3ccccc3c2=O)CC1 (stereo unspecified) | -2%[38.3 µM] | 1% | 13µM* | 7.1µM* | 19% | -1%
COc1ccc2c(c1)CCc1cnc(-n3ncc(C(=O)NCCCc4ccncc4)c3C)nc1-2 | 2% | . | . | . | . | .
Cc1ccc(Cn2c(SCc3ccc(C(=O)O)cc3)nc3cccnc32)cc1 | -1% | 28µM* | . | . | . | 1%
CCOC(=O)c1nc2sc(C)c(C)c2c(=O)[nH]1 | 21%[38.3 µM] | ? | -9% | -15% | 13% | 1%
O=C(NC[C@@H]1CCCN2CCCC[C@H]12)c1cnn(-c2nccc(-c3ccco3)n2)c1C1CC1 | 1% | . | . | . | . | .
COc1cc(C[C@@H]2C(=O)OC[C@H]2Cc2ccc(OC)c(OC)c2)ccc1O | 3% | 1% | . | . | . | .
O=C(Cn1c(=O)nc(-c2ccccc2)c2ccccc21)NCCc1ccc(Cl)cc1 | 2% | 4% | . | . | . | -1%
SMILES | PINK1 expr mod | ClpP mod | Gal4-VP16 FLuc | RORgamma inh | Sfp inh | Epigenetic reg
O=C(CSCc1nc2ccccc2[nH]1)Nc1ccc2ccccc2c1 | 4%[38.3 µM] | 12% | 2% | -16% | 15% | 0%
Cc1cc(C)n(-c2nc(NCCN(C)C)c3c4c(sc3n2)COC(C)(C)C4)n1 | 0% | . | -19% | 16µM* | -2% | 7%
CCOc1ccccc1-n1nnc(-c2nc(-c3ccccc3)no2)c1N | 2% | -17% | . | . | . | -1%
Cc1occc1-c1nc(-c2ccccn2)no1 | -1% | -1% | ? | 13µM* | 15% | 0%
CC(C)C(=O)NC(=S)Nc1nnn(C)n1 | 0% | -3% | ? | 14µM* | -90% | 1%
COc1ccc(NC(=O)c2sc3nc[nH]c(=O)c3c2C)cc1OC | 5% | 2% | . | . | . | 2%
CCOC(=O)c1cc(-c2ccccc2)sc1NC(=S)Nc1cccc(C)n1 | ? | -1% | -9% | 13% | -20% | ?
COc1ccc(-c2noc(-c3ccccc3-c3ccccc3)n2)cc1 | 11%[38.3 µM] | -8% | 12% | 16µM* | -6% | -1%
Cc1ccc(CCC(=O)Nc2ccc(Cl)cc2)o1 | 9% | . | 9% | -27%[1.91 µM] | 7% | .
CN(C)CCNc1ncnc2c1sc1nc(N3CCCC3)c3c(c12)CC(C)(C)OC3 | 0% | . | -4% | -10% | -9% | 4%
CCOC(=O)[C@@H]1[C@H]2COc3ccc(Br)cc3[C@@H]2N2C(=O)N(c3ccccc3)C(=O)[C@@]12C | 2% | -4% | 6% | 10µM* | 9% | .
OC[C@H]1O[C@@H](n2cnc3c(Nc4ccccc4)ncnc32)[C@H](O)[C@H]1O | . | . | . | . | . | 0%
Nc1nnnn1/N=C/C=C/c1ccccc1 | 0% | -1% | 6% | 23% | 6% | -2%
CC(C)CC(=O)Nc1ccccc1N1CCCC1 | 0% | -2% | 12% | 2% | 7% | 0%
COc1ccc(OC)c(CNC(=O)c2ccc(-c3nc(CSc4ccccc4)c(C)o3)cc2)c1 | 0% | 18µM* | . | . | . | -2%
O=C(NCc1ccccc1Cl)c1ccc(CSCc2ccccc2Cl)o1 | 0% | 2% | . | . | . | -1%
Cc1cc(OCC(=O)N2CCC(c3nc4ccccc4s3)CC2)ccc1Cl | 3% | -2% | . | . | . | 1%
O[C@H]1[C@H]2c3cc4c(cc3CN3CCC(=C[C@@H]1O)[C@H]23)OCO4 | . | . | . | . | 4% | ?
CC(NC(=O)C1CCOCC1)c1nnc2n1CCN(Cc1ccc(F)cc1)CC2 (stereo unspecified) | 1% | . | . | . | . | .
N#CC1=C2SCN(C3CCCCC3)CN2C(=O)CC1c1c(F)cccc1Cl (stereo unspecified) | 0% | -2% | . | . | . | 1%
CCN(CC)C(=O)Cn1cc(C(=O)C(=O)NCC2COc3ccccc3O2)c2ccccc21 (stereo unspecified) | 2% | 20µM* | 3% | 41% | 10% | 1%
